# Measured values published in PubChem BioAssay (EPA / NIEHS).
# Records with an inconclusive call do not appear. Where a structure was tested more than once in an assay, its records may differ in their call. Calls of active or inactive are those of the source. How the source made its calls: active means hit-call score of the fitted dose curve at least 0.9, where 1 is the maximum; inconclusive means response in the unintended direction; inactive means score below 0.9.
# Tests used:
# [1] = molecular target: Glycogen synthase kinase-3 beta (Homo sapiens) (UniProt P49841); test: NVS_ENZ_hGSK3b: NovaScreen (NVS) Enzymatic Assay for human Glycogen Synthase Kinase-3 beta (GSK3b) (AID 2283165)
# How it was run: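 Recombinant enzyme with specific fluorescent substrate, 1 h, product separated by electrophoretic mobility shift. Primary duplicate screen at 25 uM; actives (e.g. 30% inhibition) followed in singleton concentration-response to 50 uM. Signal loss fitted versus DMSO.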
# [2] = molecular target: human Matrix Metalloproteinase-7 (MMP7), MMP7 (gene 4316) (UniProt P09237); test: NVS_ENZ_hMMP7: NovaScreen (NVS) Enzymatic Assay for human Matrix Metalloproteinase-7 (MMP7) (AID 2283183)
# How it was run: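 Cell-free fluorescence enzymatic assay read 1 h after compound addition, activity loss analyzed against DMSO. Primary duplicate testing at 25 uM; compounds meeting threshold rerun in singleton concentration-response up to 50 uM.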
# [3] = molecular target: Collagenase 3 (Homo sapiens) (UniProt P45452); test: NVS_ENZ_hMMP13: NovaScreen (NVS) Enzymatic Assay for human Matrix Metalloproteinase-13 (MMP13) (AID 2283182)
# How it was run: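 Recombinant MMP13 cleaving fluorescent substrate, cell-free, measured 1 h after dosing. Primary duplicate screen at 25 uM; actives tested in concentration-response up to 50 uM; loss of signal relative to DMSO.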
# [4] = molecular target: human Matrix Metalloproteinase-2 (MMP2), MMP2 (gene 4313) (UniProt P08253); test: NVS_ENZ_hMMP2: NovaScreen (NVS) Enzymatic Assay for human Matrix Metalloproteinase-2 (MMP2) (AID 2283184)
# How it was run: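 Cell-free recombinant MMP2 activity with a fluorescent substrate, read 1 h after dosing. Primary screen in duplicate at 25 uM; actives then run in concentration series; loss of signal fitted versus DMSO.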
# [5] = molecular target: human Matrix Metalloproteinase-3 (MMP3), MMP3 (gene 4314) (UniProt P08254); test: NVS_ENZ_hMMP3: NovaScreen (NVS) Enzymatic Assay for human Matrix Metalloproteinase-3 (MMP3) (AID 2283185)
# How it was run: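 Cell-free recombinant human MMP3 activity, fluorescence intensity read 1 h after dosing. Primary screen duplicate at 25 uM, actives retested in concentration series; loss of signal vs DMSO baseline.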
# [6] = molecular target: human Matrix Metalloproteinase-9 (MMP9), MMP9 (gene 4318) (UniProt P14780); test: NVS_ENZ_hMMP9: NovaScreen (NVS) Enzymatic Assay for human Matrix Metalloproteinase-9 (MMP9) (AID 2283190);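 further: cell-free recombinant MMP9 protease activity read by fluorescent substrate signal; active means inhibition seen as loss of fluorescence signal versus DMSO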
# How it was run: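 Cell-free fluorescence-intensity enzyme activity assay using extracted protein, read 1 h after dosing. Loss of signal versus DMSO baseline indicates inhibition; primary screen in duplicate at 25 uM, actives followed up in concentration series.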
# [7] = molecular target: human Phosphoinositide 3-kinase alpha (PI3Ka), PIK3CA (gene 5290) (UniProt P42336); test: NVS_ENZ_hPI3Ka: NovaScreen (NVS) Enzymatic Assay for human Phosphoinositide 3-kinase alpha (PI3Ka) (AID 2283196)
# How it was run: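 Enzyme activity as fluorescence after mobility-shift separation of substrate and product, 1 h reaction, recombinant human PI3Kα; concentration-response to 50 uM max for chemicals passing a 25 uM duplicate screen.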
# [8] = molecular target: human Phosphodiesterase 5 (PDE5), PDE5A (gene 8654) (UniProt O76074); test: NVS_ENZ_hPDE5: NovaScreen (NVS) Enzymatic Assay for human Phosphodiesterase 5 (PDE5) (AID 2283194)
# How it was run: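 Recombinant human PDE5 with specific substrate, read 1 h after dosing by fluorescence with electrophoretic mobility-shift separation of substrate and product. Initial single-concentration duplicate screen at 25 uM, actives followed in concentration series; loss of activity versus DMSO.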
# [9] = molecular target: human Matrix Metalloproteinase-1 (MMP1), MMP1 (gene 4312) (UniProt P03956); test: NVS_ENZ_hMMP1: NovaScreen (NVS) Enzymatic Assay for human Matrix Metalloproteinase-1 (MMP1) (AID 2283181)
# How it was run: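 Human MMP1 enzyme activity measured by fluorescence 1 h after dosing, cell-free, with a specific substrate. Screened in duplicate at 25 uM; hits (e.g. 30% inhibition) run in concentration-response up to 50 uM; loss of signal versus DMSO.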
# [10] = molecular target: Mitogen-activated protein kinase 3 (Homo sapiens) (UniProt P27361); test: NVS_ENZ_hMAPK3: NovaScreen (NVS) Enzymatic Assay for human Mitogen-Activated Protein Kinase 3 (MAPK 3) (AID 2283177)
# How it was run: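 Cell-free enzymatic assay with recombinant protein and specific substrate; fluorescence and electrophoretic mobility shift read-out 1 h after dosing. Primary screen duplicate at 25 uM; actives then run in concentration-response up to 50 uM, loss of signal versus DMSO.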
# [11] = molecular target: human MET Proto-Oncogene, Receptor Tyrosine Kinase (MET), MET (gene 4233) (UniProt P08581); test: NVS_ENZ_hMet: NovaScreen (NVS) Enzymatic Assay for human MET Proto-Oncogene, Receptor Tyrosine Kinase (MET) (AID 2283180)
# How it was run: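 Cell-free MET kinase assay using recombinant protein and fluorescent substrate, with mobility-shift separation; read 1 h after dosing. Primary duplicate at 25 uM; actives in singleton concentration-response to 50 uM maximum. Signal loss versus DMSO.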
# [12] = molecular target: human Protein Phosphatase, Mg2+/Mn2+ Dependent 1A (PPM1A), PPM1A (gene 5494) (UniProt P35813); test: NVS_ENZ_hPPM1A: NovaScreen (NVS) Enzymatic Assay for human Protein Phosphatase, Mg2+/Mn2+ Dependent 1A (PPM1A) (AID 2283198)
# How it was run: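 Cell-free recombinant PPM1A phosphatase assay with fluorescent substrate, read 1 h after dosing by electrophoretic mobility shift. Chemicals screened in duplicate at 25 uM, then in concentration-response up to 50 uM; loss of activity versus DMSO.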
# [13] = molecular target: human Protein Tyrosine Phosphatase Non-receptor Type 1 (PTPN1), PTPN1 (gene 5770) (UniProt P18031); test: NVS_ENZ_hPTPN1: NovaScreen (NVS) Enzymatic Assay for human Protein Tyrosine Phosphatase Non-receptor Type 1 (PTPN1) (AID 2283201)
# How it was run: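 Cell-free fluorogenic-substrate activity assay on recombinant enzyme, read 1.33 h after dosing by fluorescence and electrophoretic mobility shift; loss of signal vs DMSO baseline. Primary screen in duplicate at 25 uM, hits then run in concentration-response up to 50 uM.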
# [14] = molecular target: Tyrosine-protein phosphatase non-receptor type 12 (Homo sapiens) (UniProt Q05209); test: NVS_ENZ_hPTPN12: NovaScreen (NVS) Enzymatic Assay for human Protein Tyrosine Phosphatase Non-receptor Type 12 (PTPN12) (AID 2283204)
# How it was run: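 Single-concentration duplicates (25 uM) preceded singleton concentration-response up to 50 uM for chemicals passing threshold. Cell-free recombinant PTPN12 activity was read 1.33 h after dosing via fluorescence after mobility-shift separation; loss of signal versus DMSO.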
# [15] = molecular target: human p21 Activated Kinase 4 (PAK4), PAK4 (gene 10298) (UniProt O96013); test: NVS_ENZ_hPAK4: NovaScreen (NVS) Enzymatic Assay for human p21 Activated Kinase 4 (PAK4) (AID 2283189)
# How it was run: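 Cell-free recombinant human PAK4 activity assay; fluorescent substrate and product separated by electrophoretic mobility shift, read 1 h after dosing. Initially tested in duplicate at 25 uM, relative to DMSO baseline.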
# [16] = molecular target: human Janus Kinase 2 (Jak2), JAK2 (gene 3717) (UniProt O60674); test: NVS_ENZ_hJak2: NovaScreen (NVS) Enzymatic Assay for human Janus Kinase 2 (Jak2) (AID 2283169)
# How it was run: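 Cell-free recombinant human JAK2 enzyme activity assay, fluorescence/electrophoretic mobility shift read 1 h after dosing. Screened in duplicate at 25 uM, then concentration-response up to 50 uM; activity as signal loss relative to DMSO.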
# [17] = molecular target: human Phosphodiesterase 4A1 (PDE4A1), PDE4A (gene 5141) (UniProt P27815); test: NVS_ENZ_hPDE4A1: NovaScreen (NVS) Enzymatic Assay for human Phosphodiesterase 4A1 (PDE4A1) (AID 2283191)
# How it was run: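 Cell-free recombinant human PDE4A1 with fluorescent substrate; product separated by electrophoretic mobility shift, 1 h. Screened at 25 uM, then up to 50 uM in concentration-response; loss of signal fitted against DMSO.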
# [18] = molecular target: Serine/threonine-protein phosphatase PP1-alpha catalytic subunit (Homo sapiens) (UniProt P62136); test: NVS_ENZ_hPPP1CA: NovaScreen (NVS) Enzymatic Assay for human Protein Phosphatase 1 Aatalytic subunit Alpha (PPP1CA) (AID 2283200)
# How it was run: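 Recombinant enzyme activity read by fluorescence with electrophoretic mobility shift separating substrate from product, 1.33 h after dosing; loss of signal vs DMSO baseline. Primary screen in duplicate at 25 uM; actives retested in concentration-response up to 50 uM.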
# Chain of Glycogen synthase kinase-3 beta (Homo sapiens) (P49841 whole entry, looked up): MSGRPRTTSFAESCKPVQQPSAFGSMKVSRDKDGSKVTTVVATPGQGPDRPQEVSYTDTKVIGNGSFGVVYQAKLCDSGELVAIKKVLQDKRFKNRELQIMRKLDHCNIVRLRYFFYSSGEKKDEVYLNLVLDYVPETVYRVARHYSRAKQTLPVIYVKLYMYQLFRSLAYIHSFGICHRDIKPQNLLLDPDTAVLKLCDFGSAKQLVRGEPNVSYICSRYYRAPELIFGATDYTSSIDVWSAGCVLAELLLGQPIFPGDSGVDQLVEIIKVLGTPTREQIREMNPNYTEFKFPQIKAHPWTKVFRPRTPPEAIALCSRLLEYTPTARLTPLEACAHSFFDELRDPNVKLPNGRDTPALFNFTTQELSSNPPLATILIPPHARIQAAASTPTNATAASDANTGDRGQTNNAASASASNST
# Chain of human Matrix Metalloproteinase-9 (MMP9), MMP9 (gene 4318) (P14780 whole entry, looked up): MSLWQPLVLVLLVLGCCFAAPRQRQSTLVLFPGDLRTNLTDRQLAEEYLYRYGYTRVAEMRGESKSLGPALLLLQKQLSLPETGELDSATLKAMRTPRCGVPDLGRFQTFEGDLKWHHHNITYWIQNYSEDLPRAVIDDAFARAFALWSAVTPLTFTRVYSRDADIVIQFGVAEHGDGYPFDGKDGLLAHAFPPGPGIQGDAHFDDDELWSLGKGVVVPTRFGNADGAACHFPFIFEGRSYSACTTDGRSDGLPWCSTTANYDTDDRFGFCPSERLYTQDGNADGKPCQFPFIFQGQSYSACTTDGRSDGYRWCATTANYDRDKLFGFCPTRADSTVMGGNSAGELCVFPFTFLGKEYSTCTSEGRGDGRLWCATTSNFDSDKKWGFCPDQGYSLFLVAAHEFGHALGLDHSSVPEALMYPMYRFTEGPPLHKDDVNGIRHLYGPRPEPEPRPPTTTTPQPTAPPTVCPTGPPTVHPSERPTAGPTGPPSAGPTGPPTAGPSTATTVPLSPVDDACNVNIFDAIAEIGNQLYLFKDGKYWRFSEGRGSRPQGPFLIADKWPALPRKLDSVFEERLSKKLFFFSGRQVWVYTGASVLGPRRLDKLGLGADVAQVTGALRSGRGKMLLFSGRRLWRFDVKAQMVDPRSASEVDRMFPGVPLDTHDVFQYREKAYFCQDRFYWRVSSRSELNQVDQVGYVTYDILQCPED
# Chain of human Matrix Metalloproteinase-1 (MMP1), MMP1 (gene 4312) (P03956 whole entry, looked up): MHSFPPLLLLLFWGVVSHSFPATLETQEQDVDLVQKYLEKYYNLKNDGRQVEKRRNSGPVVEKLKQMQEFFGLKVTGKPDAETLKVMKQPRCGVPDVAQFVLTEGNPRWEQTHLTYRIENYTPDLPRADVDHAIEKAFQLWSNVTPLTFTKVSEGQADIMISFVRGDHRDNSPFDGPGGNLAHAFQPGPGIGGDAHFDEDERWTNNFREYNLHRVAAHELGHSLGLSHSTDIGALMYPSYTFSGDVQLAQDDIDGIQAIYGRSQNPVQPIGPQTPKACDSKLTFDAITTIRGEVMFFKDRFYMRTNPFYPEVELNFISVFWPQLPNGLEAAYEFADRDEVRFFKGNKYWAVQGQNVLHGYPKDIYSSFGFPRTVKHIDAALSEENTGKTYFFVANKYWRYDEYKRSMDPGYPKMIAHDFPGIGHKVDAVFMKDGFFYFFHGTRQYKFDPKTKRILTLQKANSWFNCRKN
# Chain of Mitogen-activated protein kinase 3 (Homo sapiens) (P27361 whole entry, looked up): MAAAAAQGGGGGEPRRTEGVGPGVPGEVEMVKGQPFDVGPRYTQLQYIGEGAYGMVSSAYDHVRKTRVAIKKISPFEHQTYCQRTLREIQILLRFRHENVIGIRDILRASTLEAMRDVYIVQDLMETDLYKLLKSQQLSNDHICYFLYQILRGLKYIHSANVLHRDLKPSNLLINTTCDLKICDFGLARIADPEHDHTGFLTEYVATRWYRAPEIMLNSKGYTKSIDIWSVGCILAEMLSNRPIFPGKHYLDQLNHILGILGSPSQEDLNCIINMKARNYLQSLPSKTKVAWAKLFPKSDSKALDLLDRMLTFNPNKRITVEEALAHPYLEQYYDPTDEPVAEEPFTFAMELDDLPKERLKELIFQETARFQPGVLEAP
# Chain of human Matrix Metalloproteinase-2 (MMP2), MMP2 (gene 4313) (P08253 whole entry, looked up): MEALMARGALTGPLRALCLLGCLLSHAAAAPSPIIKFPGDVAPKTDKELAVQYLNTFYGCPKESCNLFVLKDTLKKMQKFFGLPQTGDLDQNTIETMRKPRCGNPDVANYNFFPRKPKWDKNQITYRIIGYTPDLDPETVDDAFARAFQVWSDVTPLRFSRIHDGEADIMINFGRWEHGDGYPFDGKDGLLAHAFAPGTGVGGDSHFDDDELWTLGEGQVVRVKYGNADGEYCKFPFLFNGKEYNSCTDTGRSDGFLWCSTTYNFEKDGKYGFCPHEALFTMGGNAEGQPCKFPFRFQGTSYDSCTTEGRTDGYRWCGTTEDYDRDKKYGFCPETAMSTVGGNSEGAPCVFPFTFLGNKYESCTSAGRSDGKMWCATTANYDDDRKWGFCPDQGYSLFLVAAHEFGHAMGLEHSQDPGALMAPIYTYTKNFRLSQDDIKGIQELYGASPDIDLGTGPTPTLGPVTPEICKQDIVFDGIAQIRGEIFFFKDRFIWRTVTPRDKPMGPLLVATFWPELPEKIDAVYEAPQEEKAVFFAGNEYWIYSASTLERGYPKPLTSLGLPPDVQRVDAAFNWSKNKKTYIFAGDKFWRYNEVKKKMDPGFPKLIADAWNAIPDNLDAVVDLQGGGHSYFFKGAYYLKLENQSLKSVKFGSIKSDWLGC
# Chain of human Protein Tyrosine Phosphatase Non-receptor Type 1 (PTPN1), PTPN1 (gene 5770) (P18031 whole entry, looked up): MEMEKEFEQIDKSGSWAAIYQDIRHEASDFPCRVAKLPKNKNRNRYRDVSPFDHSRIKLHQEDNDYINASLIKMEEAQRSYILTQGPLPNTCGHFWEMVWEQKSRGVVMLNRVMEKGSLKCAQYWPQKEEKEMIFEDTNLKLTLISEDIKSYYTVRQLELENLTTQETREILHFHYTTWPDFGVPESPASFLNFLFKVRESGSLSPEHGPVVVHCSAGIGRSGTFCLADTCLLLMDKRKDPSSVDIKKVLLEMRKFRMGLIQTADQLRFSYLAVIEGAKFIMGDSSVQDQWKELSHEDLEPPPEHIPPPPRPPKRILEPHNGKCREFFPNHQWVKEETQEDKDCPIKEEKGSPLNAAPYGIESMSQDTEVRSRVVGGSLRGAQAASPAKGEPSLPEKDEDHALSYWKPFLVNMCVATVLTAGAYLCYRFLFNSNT
# Chain of human Phosphoinositide 3-kinase alpha (PI3Ka), PIK3CA (gene 5290) (P42336 whole entry, looked up): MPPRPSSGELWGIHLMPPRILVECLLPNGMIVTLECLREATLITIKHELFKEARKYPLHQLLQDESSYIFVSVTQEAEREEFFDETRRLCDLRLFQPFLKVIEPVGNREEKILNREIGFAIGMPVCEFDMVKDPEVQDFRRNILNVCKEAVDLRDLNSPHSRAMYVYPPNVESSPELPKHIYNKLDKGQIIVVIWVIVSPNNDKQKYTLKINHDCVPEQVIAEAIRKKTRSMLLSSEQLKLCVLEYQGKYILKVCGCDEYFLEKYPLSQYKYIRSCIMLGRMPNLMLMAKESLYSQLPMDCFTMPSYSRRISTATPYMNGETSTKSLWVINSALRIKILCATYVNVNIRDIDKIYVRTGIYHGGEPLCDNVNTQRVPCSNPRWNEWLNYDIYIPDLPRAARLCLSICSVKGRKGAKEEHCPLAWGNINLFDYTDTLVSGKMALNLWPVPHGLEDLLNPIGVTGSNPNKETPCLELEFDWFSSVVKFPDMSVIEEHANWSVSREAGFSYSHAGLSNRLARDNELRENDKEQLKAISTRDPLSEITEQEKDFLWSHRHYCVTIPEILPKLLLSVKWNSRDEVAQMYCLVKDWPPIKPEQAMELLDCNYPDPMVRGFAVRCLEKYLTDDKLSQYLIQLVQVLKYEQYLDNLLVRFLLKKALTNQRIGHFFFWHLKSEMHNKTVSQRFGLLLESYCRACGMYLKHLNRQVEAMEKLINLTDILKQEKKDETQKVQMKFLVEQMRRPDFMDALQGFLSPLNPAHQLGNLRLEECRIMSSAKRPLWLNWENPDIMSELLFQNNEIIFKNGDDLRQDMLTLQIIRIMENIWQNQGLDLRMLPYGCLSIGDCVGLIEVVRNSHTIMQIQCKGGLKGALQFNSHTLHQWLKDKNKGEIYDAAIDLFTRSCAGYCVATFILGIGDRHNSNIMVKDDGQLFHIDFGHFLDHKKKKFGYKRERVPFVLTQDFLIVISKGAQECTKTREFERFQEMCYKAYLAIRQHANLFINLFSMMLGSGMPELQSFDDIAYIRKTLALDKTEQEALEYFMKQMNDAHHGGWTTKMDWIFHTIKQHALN
# Chain of Tyrosine-protein phosphatase non-receptor type 12 (Homo sapiens) (Q05209 whole entry, looked up): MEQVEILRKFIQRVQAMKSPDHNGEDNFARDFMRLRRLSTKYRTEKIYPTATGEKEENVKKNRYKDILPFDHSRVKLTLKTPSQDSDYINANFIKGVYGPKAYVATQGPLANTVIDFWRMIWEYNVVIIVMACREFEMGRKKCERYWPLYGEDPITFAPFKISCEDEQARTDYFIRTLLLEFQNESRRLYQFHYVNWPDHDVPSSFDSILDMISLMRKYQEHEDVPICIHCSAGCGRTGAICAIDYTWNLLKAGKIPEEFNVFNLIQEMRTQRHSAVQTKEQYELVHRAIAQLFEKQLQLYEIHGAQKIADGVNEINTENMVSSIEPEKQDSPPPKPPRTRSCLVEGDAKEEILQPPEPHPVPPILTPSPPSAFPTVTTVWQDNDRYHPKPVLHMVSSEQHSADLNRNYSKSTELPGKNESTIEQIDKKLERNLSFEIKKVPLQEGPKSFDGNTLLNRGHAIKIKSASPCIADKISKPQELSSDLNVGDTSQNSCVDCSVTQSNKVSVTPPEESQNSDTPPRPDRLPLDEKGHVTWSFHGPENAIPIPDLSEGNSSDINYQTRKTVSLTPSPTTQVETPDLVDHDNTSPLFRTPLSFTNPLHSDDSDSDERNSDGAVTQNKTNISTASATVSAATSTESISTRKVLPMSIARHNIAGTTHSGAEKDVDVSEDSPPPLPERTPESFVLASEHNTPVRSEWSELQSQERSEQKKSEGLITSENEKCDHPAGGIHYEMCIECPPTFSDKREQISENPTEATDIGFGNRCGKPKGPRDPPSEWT
smiles,measurement,setting,value
O=C1C2(Cl)C3(Cl)C4(Cl)C(Cl)(Cl)C5(Cl)C3(Cl)C1(Cl)C5(Cl)C24Cl (stereo unspecified),outcome,[1],inactive
same,AC50,[2],5.85 µM (active)
O=C(O)C(F)(F)C(F)(F)C(F)(F)C(F)(F)C(F)(F)C(F)(F)C(F)(F)C(F)(F)C(F)(F)C(F)(F)F,AC50,[3],23.3 µM (active)
same,AC50,[4],21.9 µM (active)
same,AC50,[5],10.3 µM (active)
CCCCCCCCc1ccc(O)cc1,outcome,[1],inactive
Nc1ccc(-c2ccc(N)c(Cl)c2)cc1Cl,AC50,[6],0.597 µM (active)
same,outcome,[7],inactive
CC(C)(C)CC(C)(C)c1ccc(O)cc1,outcome,[1],inactive
same,outcome,[8],inactive
NC(=S)Nc1ccccc1,AC50,[6],29.4 µM (active)
Nc1cccc(Cl)c1,AC50,[6],0.226 µM (active)
Clc1ccc(C2(Cn3cncn3)CC(Br)CO2)c(Cl)c1 (stereo unspecified),outcome,[6],inactive
CN(C)P(=O)(N(C)C)N(C)C,AC50,[6],6.94 µM (active)
O=C(O)C(Cl)(Cl)Cl,outcome,[9],inactive
COc1cc(-c2ccc(N)c(OC)c2)ccc1N,outcome,[1],inactive
same,AC50,[3],17.9 µM (active)
same,AC50,[4],7.86 µM (active)
same,AC50,[6],15.7 µM (active)
same,outcome,[6],inactive
C[C@@H]1C[C@@H]([C@H](O)CC2CC(=O)NC(=O)C2)C(=O)[C@@H](C)C1,outcome,[10],inactive
CC(C)(C)c1cc(O)ccc1O,outcome,[11],inactive
CC(=O)[O][Hg][c]1ccccc1,AC50,[9],6.38 µM (active)
same,outcome,[8],inactive
same,outcome,[12],inactive
same,AC50,[13],9.68 µM (active)
same,AC50,[14],16 µM (active)
Cc1ccccc1N,outcome,[1],inactive
same,outcome,[7],inactive
C[C@]12CCC(=O)C[C@@H]1CC[C@@H]1[C@@H]2CC[C@]2(C)[C@@H](O)CC[C@@H]12,outcome,[15],inactive
C=C(C)C(=O)[O][Sn]([CH2]CCC)([CH2]CCC)[CH2]CCC,AC50,[9],3.07 µM (active)
CC12CC1(C)C(=O)N(c1cc(Cl)cc(Cl)c1)C2=O (stereo unspecified),AC50,[10],40.6 µM (active)
CC(C)(OO)c1ccccc1,outcome,[1],inactive
same,outcome,[15],inactive
ClC1=C(Cl)[C@]2(Cl)[C@H]3[C@H]([C@H]4C=C[C@H]3C4)[C@@]1(Cl)C2(Cl)Cl,AC50,[6],102 µM (active)
Cn1sc(Cl)cc1=O,outcome,[16],inactive
same,outcome,[10],inactive
CCN1CCC2(CC1)COc1cc3c(cc12)N(C(=O)c1ccc(-c2ccc(-c4nnc(C)o4)cc2C)cc1)CC3,outcome,[9],inactive
same,AC50,[6],4.37 µM (active)
same,AC50,[17],10.2 µM (active)
same,outcome,[8],inactive
O=C(OC1CCCCC1)c1ccccc1C(=O)OC1CCCCC1,AC50,[6],1.86 µM (active)
CCOC(=O)/C=C(C)/C=C/C[C@@H](C)CCCC(C)C,outcome,[6],inactive
CCC(C)(C)c1ccc(O)c(C(C)(C)CC)c1,outcome,[18],inactive
O=C(Nc1ccc2[nH]ccc2c1)c1cc2cc(F)ccc2n1Cc1cccc(F)c1,outcome,[13],inactive
CCOC(=O)Nc1cccc(OC(=O)Nc2ccccc2)c1,outcome,[14],inactive
